In PubChem BioAssay AID1159580 (chemical genetic matrix, 2015):
Among all 5,500 compounds or so, about 2,000 (36%) were called active. Not shown: some 18% with an inconclusive outcome. Rule as the data show it: active = normalized growth mostly below about 0.91 (no sharp cut-off); inconclusive = no clear call, values can overlap the other calls; inactive = mostly above about 0.92. The list shows a part of the results.

Assay: chemical genetic growth profiling, strain panel (AID 1159580);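 also: tested at 20 µM; growth read once vehicle control cultures reached saturation at 30 °C; 1 = growth at the plate median or of vehicle wells; lower values mean less growth of the strain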
Settings: S. cerevisiae deletion strains, growth OD

Measured: normalized growth

NOCC(=O)O
inactive: locus YAL040C, strain CLN3, hits give low values 0.96 | locus YCL061C, strain MRC1 (second series), hits give low values 0.985 | locus YDR363W, strain ESC2, hits give low values 1.01 | locus YER002W, strain NOP16, hits give low values 0.997 | locus YGR229C, strain SMI1, hits give low values 0.979 | locus YJR075W, strain HOC1, hits give low values 1 | locus YNL128W, strain TEP1, hits give low values 0.977 | locus YNL175C, strain NOP13, hits give low values 1.01 | locus YNL197C, strain WHI3, hits give low values 0.993 | locus YNL224C, strain SQS1, hits give low values 1.04 | locus YNL322C, strain KRE1, hits give low values 0.998 | locus YOR083W, strain WHI5 (second series), hits give low values 0.993 | locus YPL055C, strain LGE1, hits give low values 0.999
